# Reference: PubChem BioAssay (EPA / NIEHS)
# Where “and” joins values, the source holds several entries; their conditions need not be identical. Equal entries are not always repeated. Inconclusive results are not listed. Calls of active or inactive are those of the source. The calls were made as follows: active = hit-call score of the fitted dose curve at least 0.9, where 1 is the maximum; inconclusive = response in the unintended direction; inactive = score below 0.9.
# What was measured:
# [1] = target: human Neurokinin, NK2 Receptor, TACR2 (gene 6865) (UniProt P21452); assay: NVS_GPCR_hNK2: NovaScreen (NVS) G Protein-Coupled Receptor Assay for human Neurokinin, NK2 Receptor (AID 2283278);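 also: actives reduce bound radioligand signal relative to DMSO baseline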
# Chain of human Neurokinin, NK2 Receptor, TACR2 (gene 6865) (P21452 whole entry, looked up): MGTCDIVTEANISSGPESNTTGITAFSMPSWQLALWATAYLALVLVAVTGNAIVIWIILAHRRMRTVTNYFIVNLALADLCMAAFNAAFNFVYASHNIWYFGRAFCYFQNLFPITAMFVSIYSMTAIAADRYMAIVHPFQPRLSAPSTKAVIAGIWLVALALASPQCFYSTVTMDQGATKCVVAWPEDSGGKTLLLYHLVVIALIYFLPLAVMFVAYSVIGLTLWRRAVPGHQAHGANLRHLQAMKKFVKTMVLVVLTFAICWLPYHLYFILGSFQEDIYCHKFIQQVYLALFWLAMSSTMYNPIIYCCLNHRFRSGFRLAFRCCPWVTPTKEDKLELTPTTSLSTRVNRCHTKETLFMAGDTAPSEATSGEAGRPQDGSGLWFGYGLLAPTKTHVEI
# Outline: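 Radioligand binding on membranes from CHO cells expressing receptor, filter-based scintillation read 4 h after dosing. Initial duplicate screen at 25 uM, actives in concentration series; loss of signal versus DMSO.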
# [2] = target: human Opioid Receptor Delta 1 (Opiate D1), OPRD1 (gene 4985) (UniProt P41143); assay: NVS_GPCR_hOpiate_D1: NovaScreen (NVS) G Protein-Coupled Receptor Assay for human Opioid Receptor Delta 1 (Opiate D1) (AID 2283280)
# Chain of human Opioid Receptor Delta 1 (Opiate D1), OPRD1 (gene 4985) (P41143 whole entry, looked up): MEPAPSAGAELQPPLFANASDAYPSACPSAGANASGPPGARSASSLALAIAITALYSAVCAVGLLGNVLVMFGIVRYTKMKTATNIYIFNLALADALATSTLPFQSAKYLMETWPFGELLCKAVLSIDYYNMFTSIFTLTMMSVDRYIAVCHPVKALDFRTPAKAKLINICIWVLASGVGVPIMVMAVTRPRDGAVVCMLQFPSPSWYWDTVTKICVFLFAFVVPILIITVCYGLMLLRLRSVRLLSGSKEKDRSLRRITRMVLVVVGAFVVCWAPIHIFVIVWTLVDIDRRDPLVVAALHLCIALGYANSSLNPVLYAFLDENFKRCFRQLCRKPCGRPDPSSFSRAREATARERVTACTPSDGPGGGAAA
# Outline: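 Membrane preparations from CHO cells bearing the human receptor were incubated 1 h with test chemical, and bound radioligand was counted after filtration. Actives from 25 uM duplicate screening were retested in concentration-response.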
# [3] = target: human Opioid Receptor Mu (Opiate Mu), OPRM1 (gene 4988) (UniProt P35372); assay: NVS_GPCR_hOpiate_mu: NovaScreen (NVS) G Protein-Coupled Receptor Assay for human Opioid Receptor Mu (Opiate Mu) (AID 2283290);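 also: hits lower bound tracer signal versus DMSO meaning displacement of the ligand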
# Chain of human Opioid Receptor Mu (Opiate Mu), OPRM1 (gene 4988) (P35372 whole entry, looked up): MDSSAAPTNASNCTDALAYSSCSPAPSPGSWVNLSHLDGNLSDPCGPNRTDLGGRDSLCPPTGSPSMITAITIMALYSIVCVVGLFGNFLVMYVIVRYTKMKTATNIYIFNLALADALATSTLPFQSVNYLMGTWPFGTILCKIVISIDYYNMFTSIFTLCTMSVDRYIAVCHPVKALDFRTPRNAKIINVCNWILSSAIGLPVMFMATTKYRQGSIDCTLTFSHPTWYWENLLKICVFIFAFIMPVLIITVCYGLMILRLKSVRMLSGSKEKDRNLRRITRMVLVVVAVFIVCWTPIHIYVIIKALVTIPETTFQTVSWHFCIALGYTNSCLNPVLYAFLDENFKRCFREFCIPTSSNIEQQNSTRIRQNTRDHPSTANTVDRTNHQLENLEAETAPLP
# Outline: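 Radioligand displacement binding on membranes from CHO cells expressing the receptor, 2.5 h after dosing, filter-based scintillation counting; loss of signal vs DMSO baseline. Screened in duplicate at 25 uM, actives then run in concentration series.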
# [4] = target: rat Serotonin, 5-Hydroxytryptamine Receptor 1 (5HT1), Non-Selective Binding, Htr1a (gene 24473) (UniProt P19327); assay: NVS_GPCR_r5HT1_NonSelective: NovaScreen (NVS) G Protein-Coupled Receptor Assay for rat Serotonin, 5-Hydroxytryptamine Receptor 1 (5HT1), Non-Selective Binding (AID 2283286)
# Chain of rat Serotonin, 5-Hydroxytryptamine Receptor 1 (5HT1), Non-Selective Binding, Htr1a (gene 24473) (P19327 whole entry, looked up): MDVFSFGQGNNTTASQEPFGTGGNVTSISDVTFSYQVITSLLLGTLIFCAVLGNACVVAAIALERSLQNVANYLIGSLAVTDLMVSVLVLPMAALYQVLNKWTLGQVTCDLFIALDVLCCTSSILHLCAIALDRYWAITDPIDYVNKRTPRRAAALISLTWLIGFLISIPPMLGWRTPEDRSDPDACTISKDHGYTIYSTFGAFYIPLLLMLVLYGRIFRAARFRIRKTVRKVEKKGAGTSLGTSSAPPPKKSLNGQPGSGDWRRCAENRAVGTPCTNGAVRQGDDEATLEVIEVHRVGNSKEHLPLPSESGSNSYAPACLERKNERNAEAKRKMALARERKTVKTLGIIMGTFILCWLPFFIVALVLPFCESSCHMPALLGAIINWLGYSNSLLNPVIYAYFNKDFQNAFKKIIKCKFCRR
# Outline: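 Binding of a radioligand to rat cortex membranes is read by filtration and scintillation counting after 1 h. Compounds were screened at 25 uM in duplicate. Actives were then titrated to a top of 50 uM. DMSO is the baseline.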
# [5] = target: rat Adrenergic, Alpha 1, Non-selective Receptor (Adra1), Adra1a (gene 29412) (UniProt P43140); assay: NVS_GPCR_rAdra1_NonSelective: NovaScreen (NVS) G Protein-Coupled Receptor Assay for rat Adrenergic, Alpha 1, Non-selective Receptor (Adra1) (AID 2283289)
# Chain of rat Adrenergic, Alpha 1, Non-selective Receptor (Adra1), Adra1a (gene 29412) (P43140 whole entry, looked up): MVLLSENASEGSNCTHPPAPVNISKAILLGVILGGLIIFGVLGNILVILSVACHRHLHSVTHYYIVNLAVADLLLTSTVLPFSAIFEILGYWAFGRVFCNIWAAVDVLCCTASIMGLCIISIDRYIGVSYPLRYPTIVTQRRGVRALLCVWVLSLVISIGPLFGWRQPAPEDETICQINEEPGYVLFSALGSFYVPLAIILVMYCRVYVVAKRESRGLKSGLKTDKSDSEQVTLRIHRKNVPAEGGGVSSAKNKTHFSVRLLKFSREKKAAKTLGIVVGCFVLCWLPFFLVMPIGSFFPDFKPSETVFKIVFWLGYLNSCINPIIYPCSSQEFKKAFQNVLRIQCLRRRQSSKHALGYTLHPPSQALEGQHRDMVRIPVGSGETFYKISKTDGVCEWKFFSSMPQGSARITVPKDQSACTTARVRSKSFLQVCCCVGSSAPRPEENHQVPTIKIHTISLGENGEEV
# Outline: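 Chemicals first screened in duplicate at 25 uM, then actives tested in concentration series up to 50 uM. Binding measured as displacement of radioligand from rat forebrain membrane receptors, 1 h, filtration with scintillation readout; DMSO baseline.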
# [6] = test system: 5-hydroxytryptamine receptor 2C (pig); assay: NVS_GPCR_p5HT2C: NovaScreen (NVS) G Protein-Coupled Receptor Assay for pig Serotonin, 5-Hydroxytryptamine Receptor 2C (5HT2C) (AID 2283288)
# Outline: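 Radioligand displacement on membranes from pig choroid plexus, detected by filter scintillation counting after 1 h. Tested first at a single 25 uM in duplicate, then in concentration-response for actives; DMSO served as baseline.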
# [7] = target: Muscarinic acetylcholine receptor M5 (Homo sapiens) (UniProt P08912); assay: NVS_GPCR_hM5: NovaScreen (NVS) G Protein-Coupled Receptor Assay for human Muscarinic, M5 Receptor (AID 2283275)
# Outline: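 Chemicals passing a primary duplicate screen at 25 uM were run as singleton concentration series, maximum 50 uM. Displacement of a specific radioligand from CHO-extracted receptor was read by filter scintillation after 1 h, relative to DMSO.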
# [8] = target: human Neuropeptide Receptor Y1 (NPY1), NPY1R (gene 4886) (UniProt P25929); assay: NVS_GPCR_hNPY1: NovaScreen (NVS) G Protein-Coupled Receptor Assay for human Neuropeptide Receptor Y1 (NPY1) (AID 2283276)
# Chain of human Neuropeptide Receptor Y1 (NPY1), NPY1R (gene 4886) (P25929 whole entry, looked up): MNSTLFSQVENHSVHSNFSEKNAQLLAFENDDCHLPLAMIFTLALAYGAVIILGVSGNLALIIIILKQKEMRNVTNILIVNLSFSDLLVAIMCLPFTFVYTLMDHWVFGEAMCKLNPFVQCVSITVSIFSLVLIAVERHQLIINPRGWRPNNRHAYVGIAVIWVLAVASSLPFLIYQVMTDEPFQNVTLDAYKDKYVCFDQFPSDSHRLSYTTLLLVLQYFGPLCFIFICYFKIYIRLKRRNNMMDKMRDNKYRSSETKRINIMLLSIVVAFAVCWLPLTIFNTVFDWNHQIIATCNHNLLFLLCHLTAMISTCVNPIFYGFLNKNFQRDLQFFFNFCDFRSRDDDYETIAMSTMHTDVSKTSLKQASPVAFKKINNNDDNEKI
# Outline: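 Displacement of specific radioligand from NPY1 receptor of SK-N-MC origin, read by filtration and scintillation after 1 h. Compounds first tested at 25 uM in duplicate, then actives in concentration series; signal loss relative to DMSO.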
# [9] = target: Neuropeptide Y receptor type 2 (Homo sapiens) (UniProt P49146); assay: NVS_GPCR_hNPY2: NovaScreen (NVS) G Protein-Coupled Receptor Assay for human Neuropeptide Receptor Y2 (NPY2) (AID 2283277)
# Chain of Neuropeptide Y receptor type 2 (Homo sapiens) (P49146 whole entry, looked up): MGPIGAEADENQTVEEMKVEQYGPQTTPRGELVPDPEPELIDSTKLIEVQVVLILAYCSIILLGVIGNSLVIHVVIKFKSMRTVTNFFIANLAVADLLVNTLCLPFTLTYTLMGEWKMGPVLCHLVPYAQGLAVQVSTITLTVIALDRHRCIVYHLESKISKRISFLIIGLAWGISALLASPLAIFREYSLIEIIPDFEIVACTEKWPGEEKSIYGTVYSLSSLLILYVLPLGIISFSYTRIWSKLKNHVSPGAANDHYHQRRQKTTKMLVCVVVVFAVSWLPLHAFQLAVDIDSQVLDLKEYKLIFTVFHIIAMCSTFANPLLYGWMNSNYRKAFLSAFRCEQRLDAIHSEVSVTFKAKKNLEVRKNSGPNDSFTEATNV
# Outline: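 Chemicals were first tested in duplicate at 25 uM, then actives in singleton concentration series to 50 uM. Tracer binding to SK-N-MC-derived protein measured cell-free after 1 h via filter scintillation; signal loss relative to DMSO.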
# [10] = target: human Purinergic Receptor P2Y, P2RY1 (gene 5028) (UniProt P47900); assay: NVS_GPCR_hPY2: NovaScreen (NVS) G Protein-Coupled Receptor Assay for human Purinergic Receptor P2Y (AID 2283281)
# Chain of human Purinergic Receptor P2Y, P2RY1 (gene 5028) (P47900 whole entry, looked up): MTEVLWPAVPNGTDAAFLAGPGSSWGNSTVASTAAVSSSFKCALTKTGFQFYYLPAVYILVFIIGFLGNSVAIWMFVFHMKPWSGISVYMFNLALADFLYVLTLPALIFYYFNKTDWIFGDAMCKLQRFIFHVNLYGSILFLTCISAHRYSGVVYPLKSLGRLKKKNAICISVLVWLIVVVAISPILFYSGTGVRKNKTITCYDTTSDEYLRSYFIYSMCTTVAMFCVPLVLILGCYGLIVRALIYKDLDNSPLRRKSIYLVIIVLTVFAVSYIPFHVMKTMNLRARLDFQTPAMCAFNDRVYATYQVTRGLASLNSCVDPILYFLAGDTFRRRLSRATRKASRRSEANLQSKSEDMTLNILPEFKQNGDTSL
# Outline: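 Filtration scintillation readout of radioligand displacement on U937 extract, measured 1 h post-dosing. Single 25 uM duplicate screen, then singleton concentration series to 50 uM for chemicals passing threshold; DMSO as baseline.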
# [11] = target: human Orphanin, Opioid Related Nociceptin Receptor 1 (ORL1), OPRL1 (gene 4987) (UniProt P41146); assay: NVS_GPCR_hORL1: NovaScreen (NVS) G Protein-Coupled Receptor Assay for human Orphanin, Opioid Related Nociceptin Receptor 1 (ORL1) (AID 2283283)
# Outline: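 Cell-free binding using HEK293-derived receptor protein: radioligand displacement measured by filter scintillation 1 hour after dosing. Primary testing at 25 uM in duplicate, followed by singleton concentration series up to 50 uM; DMSO served as negative control.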
# [12] = target: mouse Cholecystokinin, CCK1 Receptor (CCKA), Cckar (gene 12425) (UniProt O08786); assay: NVS_GPCR_mCCKAPeripheral: NovaScreen (NVS) G Protein-Coupled Receptor Assay for mouse Cholecystokinin, CCK1 Receptor (CCKA) (AID 2283285)
# Chain of mouse Cholecystokinin, CCK1 Receptor (CCKA), Cckar (gene 12425) (O08786 whole entry, looked up): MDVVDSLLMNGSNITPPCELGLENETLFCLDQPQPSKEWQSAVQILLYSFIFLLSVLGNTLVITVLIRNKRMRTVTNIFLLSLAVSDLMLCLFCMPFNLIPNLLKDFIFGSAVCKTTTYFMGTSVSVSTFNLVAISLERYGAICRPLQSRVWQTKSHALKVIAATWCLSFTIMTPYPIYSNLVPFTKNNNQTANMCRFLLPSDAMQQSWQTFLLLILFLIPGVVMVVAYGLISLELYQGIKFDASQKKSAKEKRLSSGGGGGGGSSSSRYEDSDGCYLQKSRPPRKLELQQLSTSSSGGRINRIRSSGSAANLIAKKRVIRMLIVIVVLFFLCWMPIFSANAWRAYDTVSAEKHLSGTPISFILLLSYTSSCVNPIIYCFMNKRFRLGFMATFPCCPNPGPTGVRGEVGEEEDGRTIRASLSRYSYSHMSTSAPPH
# Outline: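 Chemicals were first screened in duplicate at 25 uM, with those meeting threshold (e.g., 30% inhibition) retested in singleton concentration series to 50 uM maximum. Binding of radioligand to mouse pancreatic membranes was read after 2 h by filtration and scintillation counting.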
# [13] = test system: rabbit Platelet Activating Factor Receptor (PAF), gene 100354046; assay: NVS_GPCR_rabPAF: NovaScreen (NVS) G Protein-Coupled Receptor Assay for rabbit Platelet Activating Factor Receptor (PAF) (AID 2283287)
# Outline: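 Rabbit platelet membrane preparation; radioligand displacement read by filter-based scintillation counting 1 h after dosing, loss of signal versus DMSO. Primary screen in duplicate at 25 uM, actives followed up in concentration series.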
# [14] = target: mouse Cholecystokinin, CCK2 Receptor (CCKB), Cckbr (gene 12426) (UniProt P56481); assay: NVS_GPCR_mCKKBCentral: NovaScreen (NVS) G Protein-Coupled Receptor Assay for mouse Cholecystokinin, CCK2 Receptor (CCKB) (AID 2283293)
# Chain of mouse Cholecystokinin, CCK2 Receptor (CCKB), Cckbr (gene 12426) (P56481 whole entry, looked up): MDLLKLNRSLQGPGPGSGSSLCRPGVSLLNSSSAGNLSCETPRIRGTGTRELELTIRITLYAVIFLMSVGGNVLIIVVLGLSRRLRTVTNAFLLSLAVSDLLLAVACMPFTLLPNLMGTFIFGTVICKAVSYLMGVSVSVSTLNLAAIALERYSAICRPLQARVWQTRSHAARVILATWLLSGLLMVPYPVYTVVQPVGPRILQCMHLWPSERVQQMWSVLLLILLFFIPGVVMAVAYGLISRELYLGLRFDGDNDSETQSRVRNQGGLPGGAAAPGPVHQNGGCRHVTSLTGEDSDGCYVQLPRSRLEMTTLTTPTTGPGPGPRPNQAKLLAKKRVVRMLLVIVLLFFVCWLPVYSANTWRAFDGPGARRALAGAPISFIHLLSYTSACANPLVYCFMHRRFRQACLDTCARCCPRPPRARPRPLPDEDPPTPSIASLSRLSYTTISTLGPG
# Outline: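 Mouse forebrain membrane preparation incubated 2 h with chemical and radioligand; bound radioactivity counted after filtration. Single-concentration duplicate screen at 25 uM, then concentration series to 50 uM max for hits, DMSO as baseline.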
# [15] = target: guinea pig Serotonin, 5-Hydroxytryptamine Receptor 4 (5HT4), HTR4 (gene 100135548) (UniProt O70528); assay: NVS_GPCR_g5HT4: NovaScreen (NVS) G Protein-Coupled Receptor Assay for guinea pig Serotonin, 5-Hydroxytryptamine Receptor 4 (5HT4) (AID 2283294)
# Chain of guinea pig Serotonin, 5-Hydroxytryptamine Receptor 4 (5HT4), HTR4 (gene 100135548) (O70528 whole entry, looked up): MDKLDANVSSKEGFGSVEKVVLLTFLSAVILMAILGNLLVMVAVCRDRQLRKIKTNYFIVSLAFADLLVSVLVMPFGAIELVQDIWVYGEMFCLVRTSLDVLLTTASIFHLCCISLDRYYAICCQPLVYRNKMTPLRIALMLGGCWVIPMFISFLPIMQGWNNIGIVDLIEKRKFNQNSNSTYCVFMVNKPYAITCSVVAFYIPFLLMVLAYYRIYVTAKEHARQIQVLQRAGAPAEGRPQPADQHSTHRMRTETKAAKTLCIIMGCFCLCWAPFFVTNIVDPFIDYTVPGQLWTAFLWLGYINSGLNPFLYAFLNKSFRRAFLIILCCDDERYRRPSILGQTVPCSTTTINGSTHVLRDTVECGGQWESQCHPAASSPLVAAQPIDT
# Outline: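 Compounds first screened in duplicate at 25 uM, actives followed up in concentration series. Binding measured as displacement of specific radioligand from guinea pig striatal membranes, 1 h, filter-based scintillation read-out versus DMSO baseline.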
# [16] = target: rat Serotonin, 5-Hydroxytryptamine Receptor (5HT), Non-Selective Binding, Htr1a (gene 24473) (UniProt P19327); assay: NVS_GPCR_r5HT_NonSelective: NovaScreen (NVS) G Protein-Coupled Receptor Assay for rat Serotonin, 5-Hydroxytryptamine Receptor (5HT), Non-Selective Binding (AID 2283295)
# Chain of rat Serotonin, 5-Hydroxytryptamine Receptor (5HT), Non-Selective Binding, Htr1a (gene 24473) (P19327 whole entry, looked up): as the sequence (P19327 whole entry, looked up) above
# Outline: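 Rat cortex membrane preparation incubated 1 h with radioligand and test chemical; bound radioactivity counted after filtration. Screening began in duplicate at 25 uM with concentration-series follow-up; fitting relative to DMSO.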
# [17] = target: rat Adrenergic, Alpha 1A Receptor (Adra1A), Adra1a (gene 29412) (UniProt P43140); assay: NVS_GPCR_rAdra1A: NovaScreen (NVS) G Protein-Coupled Receptor Assay for rat Adrenergic, Alpha 1A Receptor (Adra1A) (AID 2283296)
# Outline: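 Filter radiodetection after 1 h competitive binding on CEC-pretreated rat cortical membranes. Duplicate single-point screening at 25 uM; active chemicals retested across concentration series.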
# [18] = test system: rat Adrenergic, Alpha 1B Receptor (Adra1B), gene 24173; assay: NVS_GPCR_rAdra1B: NovaScreen (NVS) G Protein-Coupled Receptor Assay for rat Adrenergic, Alpha 1B Receptor (Adra1B) (AID 2283297)
# Outline: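 Filter-binding radioligand competition on membranes from rat liver, read after 1 h by scintillation counting. Single-concentration duplicate screen at 25 uM, followed by concentration-response on actives, normalised to DMSO.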
# [19] = target: human Neurotensin Receptor (NTS), NTSR1 (gene 4923) (UniProt P30989); assay: NVS_GPCR_hNTS: NovaScreen (NVS) G Protein-Coupled Receptor Assay for human Neurotensin Receptor (NTS) (AID 2283279)
# Outline: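 Compounds competed with a radiolabelled ligand for binding to CHO-derived human neurotensin receptor; bound signal counted after filtration, 1 h. Screened first at a single concentration of 25 uM in duplicate, then concentration series to 50 uM maximum for actives.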
structure (smiles),measurement,setting,value
Nc1cccc2ccccc12,AC50,[1],4.28 µM (active)
O=C(O)C(F)(F)C(F)(F)C(F)(F)C(F)(F)C(F)(F)C(F)(F)C(F)(F)C(F)(F)C(F)(F)C(F)(F)F,AC50,[2],10.7 µM (active)
same,AC50,[3],12.4 µM (active)
COc1cc(-c2ccc(N)c(OC)c2)ccc1N,AC50,[4],11.8 µM (active) and 12.6 µM (active)
same,outcome,[5],inactive
CCOC(=O)Nc1cccc(OC(=O)Nc2ccccc2)c1,AC50,[6],20.3 µM (active)
CC12CC1(C)C(=O)N(c1cc(Cl)cc(Cl)c1)C2=O (stereo unspecified),outcome,[1],inactive
CC(=O)[O][Hg][c]1ccccc1,AC50,[7],0.591 µM (active)
same,AC50,[8],0.51 µM (active)
same,AC50,[9],8.48 µM (active)
same,AC50,[1],0.52 µM (active)
same,AC50,[2],0.848 µM (active)
same,AC50,[10],5.96 µM (active)
same,AC50,[11],0.473 µM (active)
same,AC50,[12],1.65 µM (active)
same,AC50,[4],16.4 µM (active)
same,AC50,[13],38.4 µM (active)
same,AC50,[5],18.8 µM (active)
same,AC50,[3],0.0908 µM (active)
same,AC50,[14],25 µM (active)
same,AC50,[15],14.2 µM (active)
same,AC50,[16],19.8 µM (active)
same,AC50,[17],25 µM (active)
same,AC50,[18],3.43 µM (active)
O=C(OC1CCCCC1)c1ccccc1C(=O)OC1CCCCC1,outcome,[3],inactive
COP(=S)(OC)Oc1ccc(Sc2ccc(OP(=S)(OC)OC)cc2)cc1,outcome,[1],inactive
same,outcome,[10],inactive
CCOP(=S)(OCC)SCSP(=S)(OCC)OCC,outcome,[3],inactive
COP(=S)(OC)Oc1cc(Cl)c(Cl)cc1Cl,outcome,[1],inactive
Oc1cccc2cccnc12,outcome,[8],inactive
same,AC50,[1],4.96 µM (active)
same,outcome,[19],inactive
Nc1ncc([N+](=O)[O-])s1,outcome,[1],inactive
same,AC50,[3],17.6 µM (active)
O=[N+]([O-])c1ccc(O)c([N+](=O)[O-])c1,AC50,[14],25 µM (active)
CC(C)(C)CC(C)(C)c1ccc(O)cc1,AC50,[1],25 µM (active)
same,AC50,[2],8.28 µM (active)
same,outcome,[10],inactive
same,AC50,[12],12 µM (active)
same,AC50,[3],16.7 µM (active)
same,outcome,[14],inactive
